Where “and” joins values, the source holds several entries; their conditions need not be identical. Equal entries are not always repeated. The whole screen tested about 5,500 compounds, of which about 2,000 (36%) were called active. Inconclusive results (about 18%) are left out. No stated cut-off is given here; in the data, active means normalized growth mostly below about 0.91 (no sharp cut-off); inconclusive means no clear call, values can overlap the other calls; inactive means mostly above about 0.92. Some of the results follow.
Assay: chemical genetic growth profiling, strain panel (AID 1159580);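 further: tested at 20 µM; growth read once vehicle control cultures reached saturation at 30 °C; 1 = growth at the plate median or of vehicle wells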
Settings: S. cerevisiae deletion strains, growth OD

Measured: normalized growth

CC[N+](C)(C)c1cccc(O)c1
inactive: locus YJR075W, strain HOC1, stronger effect = lower value 0.985 and 1.04 | locus YKL009W, strain mrt4, stronger effect = lower value 1 | locus YKL068W, stronger effect = lower value 0.985 | locus YKL085W, strain MDH1 (second series), stronger effect = lower value 1 | locus YKL085W, strain MDH1, stronger effect = lower value 1 | locus YKL160W, strain elf1, stronger effect = lower value 1.06 | locus YKL190W, strain CNB1, stronger effect = lower value 1.01 | locus YKR001C, strain vps1, stronger effect = lower value 0.97 | locus YKR026C, strain gcn3, stronger effect = lower value 1 | locus YKR091W, strain srl3, stronger effect = lower value 1.01 | locus YLL001W, strain dnm1, stronger effect = lower value 1.06 | locus YLL026W, stronger effect = lower value 1 | locus YLL041C, strain sdh2, stronger effect = lower value 1.01 | locus YLR027C, strain aat2, stronger effect = lower value 1.02 | locus YLR039C, strain RIC1, stronger effect = lower value 0.993 | locus YLR058C, strain SHM2, stronger effect = lower value 0.982 | locus YLR102C, strain apc9, stronger effect = lower value 0.977 | locus YLR113W, strain HOG1, stronger effect = lower value 0.996 | locus YLR221C, strain rsa3, stronger effect = lower value 1.03 | locus YLR258W, strain gsy2, stronger effect = lower value 1.01 | locus YLR262C, strain YPT6 (second series), stronger effect = lower value 1.05 | locus YLR262C, strain YPT6, stronger effect = lower value 1 | locus YLR268W, strain sec22, stronger effect = lower value 0.917 | locus YLR320W, strain mms22, stronger effect = lower value 1.06 | locus YLR330W, strain CHS5, stronger effect = lower value 0.992 | locus YLR342W, strain FKS1 (second series), stronger effect = lower value 1.04 | locus YLR342W, strain FKS1, stronger effect = lower value 1.02 | locus YLR357W, strain rsc2, stronger effect = lower value 1.01 | locus YLR370C, strain arc18, stronger effect = lower value 1.01 | locus YLR371W, strain rom2, stronger effect = lower value 0.969 | locus YLR384C, strain iki3, stronger effect = lower value 0.996 | locus YLR418C, strain cdc73, stronger effect = lower value 0.954 | locus YML016C, strain PPZ1, stronger effect = lower value 0.992 | locus YML032C, strain rad52, stronger effect = lower value 0.954 | locus YML120C, strain ndi1, stronger effect = lower value 1.04 | locus YML124C, strain tub3, stronger effect = lower value 0.984 | locus YMR058W, strain fet3, stronger effect = lower value 1.02 | locus YMR078C, strain ctf18, stronger effect = lower value 0.96 | locus YMR125W, strain sto1, stronger effect = lower value 1.05 | locus YMR129W, stronger effect = lower value 1.01 | locus YMR205C, strain PFK2, stronger effect = lower value 1.04 | locus YMR223W, strain ubp8, stronger effect = lower value 0.996 | locus YMR231W, strain pep5, stronger effect = lower value 1 | locus YMR263W, strain SAP30, stronger effect = lower value 0.993 | locus YMR307W, strain GAS1, stronger effect = lower value 0.956 and 1.04 | locus YNL067W, strain RPL9B, stronger effect = lower value 0.975 | locus YNL071W, strain lat1, stronger effect = lower value 1.02 | locus YNL128W, strain TEP1, stronger effect = lower value 0.991

From PubChem BioAssay AID1159580 (chemical genetic matrix, 2015)
